From PubChem BioAssay (NCATS)
Inconclusive results are not listed. Active and inactive are the calls of the source. Calls come from the whole dose curve; as a rule, active = well fitted inhibition curve with a large enough effect; inconclusive = small, poorly fitted or top-dose-only effect; inactive = flat fitted curve, though single readings scatter.

Assays:
Assay in all cases: qHTS profiling for inhibitors of Plasmodium falciparum proliferation (AID 504749); note: nearly all actives have a fitted effect of over 60% in size
Conditions in all cases: P. falciparum in erythrocytes, SYBR Green DNA, 72 h; series mostly up to 28.7 µM
CP217 = test system: CP217
How it was run: (§1)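 In a 72 h erythrocytic culture (37 C, humidified, 5% CO2) at 2.5% hematocrit and 0.3% starting parasitemia, compounds were tested; SYBR Green I in detergent lysis buffer stained parasite DNA overnight.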

CP237 = test system: CP237
How it was run: as §1

CP238 = test system: CP238
How it was run: as §1

CP247 = test system: CP247
How it was run: as §1

CP250 = test system: CP250
How it was run: as §1

CP252 = test system: CP252
How it was run: as §1

CP256 = test system: CP256
How it was run: as §1

CP260 = test system: CP260
How it was run: as §1

CP262 = test system: CP262
How it was run: as §1

CP265 = test system: CP265
How it was run: as §1

CP266 = test system: CP266
How it was run: as §1

CP268 = test system: CP268
How it was run: as §1

CP269 = test system: CP269
How it was run: as §1

CP286 = test system: CP286
How it was run: as §1

CP291 = test system: CP291
How it was run: as §1

CP297 = test system: CP297
How it was run: as §1

CP305 = test system: CP305
How it was run: as §1

CP315 = test system: CP315
How it was run: as §1

CP325 = test system: CP325
How it was run: as §1

CP329 = test system: CP329
How it was run: as §1

Measured: outcome

CCc1cccc2c3c([nH]c12)[C@@](CC)(CC(=O)O)OCC3
inactive: all assays above

CCOC(=O)C(CCc1ccccc1)NC(C)C(=O)N1Cc2ccccc2CC1C(=O)O (stereo not given)
inactive: all assays above
